Shown are actives, neighbours in structure and some others; about 4.7% of the full set was active somewhere.
proKLK7 act: proKLK7 (human) activation, primary screen; P49862; AID 652039; 370,000 compounds, 0.9% hits; purified proKLK7, EDANS-DABCYL substrate fluorescence; 100% is mature enzyme control, 0% vehicle; activation, % at 7 µM;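 active = activation above the mean of all tested compounds plus 3 SD, computed per campaign excluding outliers beyond control limits, cut at about 13% in these data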
MPTP block: blocks calcium-induced mitochondrial swelling; isolated mouse mitochondria, Ca2+ swelling absorbance, 30 min; inhibition, % at 10 µM; 360,000 compounds, 1.4% hits; AID 602449;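 active = inhibition of 50% or more, scaled per plate between neutral and stimulator controls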
ADAM17 inh: ADAM17 inhibition, QFRET primary screen. P78536. recombinant ADAM17, EDANS/DABCYL FRET peptide cleavage. inhibition, % at 6.95 µM. 370,000 compounds, 0.83% hits. AID 720648;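 active = inhibition above the mean of compounds lying between control limits plus 3 SD, set per campaign, cut at about 8.5% in these data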
ADAM10 inh: ADAM10 inhibition, QFRET primary screen; O14672; inhibition, % at 7 µM; recombinant ADAM10, EDANS/DABCYL FRET peptide cleavage, 3 h; 370,000 compounds, 0.62% hits;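 active = inhibition above a per-campaign cutoff equal to the mean of compounds falling between control-based bounds plus 3 SD, cut at about 20% in these data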
Target sequence (O14672 214-748 limits assumed): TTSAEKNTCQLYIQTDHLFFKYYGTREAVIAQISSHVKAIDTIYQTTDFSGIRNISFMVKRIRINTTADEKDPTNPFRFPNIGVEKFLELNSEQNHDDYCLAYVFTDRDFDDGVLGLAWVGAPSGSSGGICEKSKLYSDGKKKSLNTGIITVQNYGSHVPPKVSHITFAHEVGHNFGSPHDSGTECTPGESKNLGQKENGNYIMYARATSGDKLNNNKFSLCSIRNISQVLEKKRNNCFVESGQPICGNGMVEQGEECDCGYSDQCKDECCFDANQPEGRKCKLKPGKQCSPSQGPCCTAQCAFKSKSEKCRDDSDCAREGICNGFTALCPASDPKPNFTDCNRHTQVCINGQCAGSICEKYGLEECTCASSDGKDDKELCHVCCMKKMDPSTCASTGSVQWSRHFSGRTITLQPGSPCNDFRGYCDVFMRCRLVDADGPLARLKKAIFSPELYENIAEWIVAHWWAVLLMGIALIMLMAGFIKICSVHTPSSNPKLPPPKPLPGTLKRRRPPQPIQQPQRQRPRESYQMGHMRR
rCAG binder: binds r(CAG) RNA repeats | r(CAG) RNA repeat, TO-PRO-1 dye displacement fluorescence | inhibition, % at 3 µM | 370,000 compounds, 1.3% hits | AID 651821;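 active = inhibition above the plate cutoff, the mean of all test compounds on that plate plus 3 SD, cut at about 35% in these data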;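 also: higher means more dye released from RNA so lower well fluorescence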
DSG3 Ab inh: human desmoglein-3 autoantibody binding inhibition; P32926; 310,000 compounds, 0.48% hits; AID 588358; DSG3-coupled beads, scFv-anti-DSG3-GFP binding, flow cytometry; hits give low values; binding (percent of control), % at 10 µM;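 active = binding more than 3 SD below its plate's average and above zero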;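 also: hits lower antibody fragment binding to DSG3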
proKLK7 act conf: confirmation of human kallikrein-7 zymogen activators; 3,200 compounds, 68% hits; activation, % at 7 µM; shares compounds with proKLK7 act; purified proKLK7, EDANS-DABCYL substrate fluorescence; scaled: vehicle 0, mature enzyme 100;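 active = activation, as change over the incubation, above the mean of all tested compounds plus 3 SD, cut at about 13% in these data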
EDANS interfere: counter-screen for kallikrein-7 activators: EDANS-DABCYL optical interference; 3,200 compounds, 80% hits; shares compounds with proKLK7 act; EDANS-DABCYL substrate fluorescence interference, no enzyme, 4 h; solvent 0%, active enzyme control 100%; activation, % at 7 µM;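 active = activation above the all-compound mean plus 3 SD, ignoring values outside control-based bounds, cut at about 4.8% in these data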;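 also: value is the 4 h activation minus the activation read at time zero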
K7 EDANS ctr: EDANS fluorescence interference in dose response, no enzyme. shares compounds with proKLK7 act. EDANS-DABCYL peptide fluorescence interference. EC50, µM. 250 compounds, 20% hits;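 active = compounds that raise the fluorescence signal in this interference counterscreen, with EC50 at or below 10 µM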;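 also: intact quenched peptide substrate alone read at 355 nm excitation and 520 nm emission; signal is fluorescence gain from T0 to T4 after four hours at room temperature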
A number is an active result; 0 = inactive; - = no result shown.

SMILES	proKLK7 act	MPTP block	ADAM17 inh	ADAM10 inh	rCAG binder	DSG3 Ab inh	proKLK7 act conf	EDANS interfere	others
Cc1c(C2(O)CCCCC2)[nH]c2cnccc12	77	0	0	0	0	0	24	14	K7 EDANS ctr=0
CCOc1ccccc1Oc1c(C)oc2c(CN3CCN(C)CC3)c(O)ccc2c1=O	77	0	0	0	0	0	77	74
CC(C)(C)c1ccc(-c2nnc(SCc3cccc4ccccc34)n2Cc2ccco2)cc1	0	-	0	0	0	-	-	-
O=C(c1cnn2c(C(F)(F)F)cc(-c3cccs3)nc12)N1CCCC1	16	0	0	0	0	0	13	14
N#Cc1cccc(NS(=O)(=O)c2ccccc2Cl)c1	0	0	0	0	0	0	-	-
Cc1ccc(C23OCCN2CCn2nc4ccccc4c23)cc1 (stereo not given)	44	0	0	0	0	0	0	0
Cc1ccc(-n2c(SCC(=O)Nc3cccc4ccccc34)nnc2-c2ccccc2)cc1	0	-	0	0	0	-	-	-
COc1ccc2nc3cc(Cl)ccc3c(Nc3ccc(O)c(CN4CCN(C)CC4)c3)c2c1	22	0	0	0	0	0	32	22	K7 EDANS ctr=0
Cc1oc2cc(O)ccc2c(=O)c1N1C(=O)c2ccccc2C1=O	344	0	0	0	0	0	298	301
CCC1CCCN1Cn1cnc2c([nH]c3ccc(OC)cc32)c1=O (stereo not given)	27.1	0	0	0	0	0	0	10.7
COc1ccc(NC(C)=O)cc1NC(C)c1nc2sc(C)c(C)c2c(=O)[nH]1 (stereo not given)	16	0	0	0	0	0	0	9.3
CCc1cc2c(=O)c(-c3nc4ccccc4n3C)c(C)oc2cc1OC(C)=O	38.1	0	0	0	0	0	69.2	65.9
O=C(Nc1cccc2ccccc12)c1ccc2sc([C@H]3C[C@H](O)[C@@H](CO)O3)nc2c1	0	0	0	0	0	-	-	-
CCCC(NC(=O)c1ccc(Br)o1)c1nc2ccccc2[nH]1 (stereo not given)	0	0	0	0	0	-	-	-
Nc1c(C(=O)OCC(=O)Nc2ccc(Cl)cc2[N+](=O)[O-])[nH]c(=O)[nH]c1=O	14	0	0	0	0	0	136	137
O=S(=O)(/N=S1\CC=CCN1S(=O)(=O)c1ccccc1)c1ccccc1 (stereo not given)	0	0	0	0	0	0	-	-
CCCCC(CC)Cn1c(N)c(C#N)c2nc3ccccc3nc21 (stereo not given)	0	0	0	0	0	0	-	-
OC1CN=C2CCCc3c2n(c2ccc(Cl)cc32)C1 (stereo not given)	17	0	0	0	0	0	0	0
C[C@H](O)[C@@H]1CN2CCc3c([nH]c4cccc(-c5ccc6c(c5)OCO6)c34)[C@@H]2C[C@@H]1N(C)C(=O)c1ccco1	0	-	0	0	0	-	-	-
Nc1ccc(C(=O)Nc2ccc3nc(-c4ccncc4)[nH]c3c2)cc1	0	0	0	0	0	0	-	-
CCOC(=O)N(C)[C@H]1C[C@H]2c3[nH]c4ccccc4c3CCN2C(=O)[C@H]1[C@H](C)O	50	-	0	0	0	-	0	5.9
CCOC(=O)c1cc(-c2cccs2)nc2onc(C)c12	18	0	0	0	0	0	0	0
CCN1CCN(c2cc(C)c3cc(NC(=S)N4CC(C)CC(C)C4)ccc3n2)CC1 (stereo not given)	14.0	0	0	0	0	0	0	0
O=C1c2ccccc2NC(c2ccccc2)N1Cc1ccco1 (stereo not given)	17	0	0	0	0	0	17	7.5	K7 EDANS ctr=0
Cc1cc(C)c2c(N)c(C(=O)Nc3ncc(C)s3)sc2n1	33.0	0	0	0	0	0	0	0
